Experimental findings from PubChem BioAssay AID364 (The Scripps Research Institute Molecular Screening Center, 2006) are described below.

Among all 3,300 compounds or so, about 50 (2%) were called active.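 How the source made its calls: active means concentration giving half-maximal inhibition at or below 20 micromolar; inactive means half-maximal concentration above 20 micromolar, or not dose tested.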 Only a sample is shown. Measured potencies and affinities stand elsewhere.

What is called inhibition is the relative decrease from the control value, in per cent.

The test is described as follows: Jurkat cell viability reduction – Jurkat E6.1, NIH starter set, primary screen (AID 364).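 Further: 100% = cells treated with 4 µM doxorubicin.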 The conditions noted are these: Jurkat E6.1 viability, ATP luminescence, 48 h; at 4 µM; active compounds read high.
For the compound `c1ccc(OCc2nn3c(-c4cccnc4)nnc3s2)cc1`, the inhibition is -5.4% (inactive).
As to `CN(Cc1ccccc1)c1ncnc2ccc(Br)cc12`, the inhibition is 7.2% (inactive).
In the case of `c1ccc(N2CCN(c3nc(NCc4ccco4)c4ccccc4n3)CC2)cc1`, the inhibition was 2.5% (inactive).
As for `Oc1ccccc1-c1nc(NCc2ccco2)c2ccccc2n1`, the inhibition is -6.1% (inactive).
Under `Clc1ccc(-n2ncc3c(NCc4cccs4)ncnc32)cc1` stands 18.1% (inactive); under `Clc1ccc(-n2ncc3c(NCc4ccccn4)ncnc32)cc1`, 5.5% (inactive).
On to `CCN(CC)CCCn1c(C)cc2c(c1=O)C(c1ccc(OC)c(OC)c1OC)C(C#N)=C(N)O2` (stereo not drawn), for which the inhibition is 1.4% (inactive).
Consider `CCCOc1cccc(C2/C(=C(/O)c3ccccc3)C(=O)C(=O)N2CCN(C)C)c1` (stereo not drawn), for which the inhibition was 2.5% (inactive).
Regarding `O=C(c1coc(=O)c(Br)c1)N1CCOCC1`, the inhibition is 7.3% (inactive).
Under `COc1cccc(-c2nc(N3CCCCC3C)c3ccccc3n2)c1O` (stereo not drawn) stands -2% (inactive).
Under `Cc1nc(NS(=O)(=O)c2ccccc2)sc1NC(=O)OCCN(C)C` stands 9.6% (inactive); under `COC(=O)C1=C(N)Oc2cc(C)oc(=O)c2C1c1ccncc1` (stereo not drawn), -9.1% (inactive).
For the compound `O=C(O)CCc1nn2cc(-c3ccccc3)nc2[nH]c1=O`, the inhibition was -5.8% (inactive).
Turning to `Cc1cc(C)n(CC(=O)c2ccccc2)c(=O)c1C#N`, the inhibition was -17.6% (inactive).
Under `O=c1[nH]c2sc3c(c2c(=O)n1Cc1ccccc1)CCC3` stands 1.3% (inactive); under `COc1ccc(C2=CC(c3cccc(OC)c3)n3nnnc3N2)cc1` (stereo not drawn), -8.6% (inactive); under `COc1cccc(C2=CC(c3ccc(N(C)C)cc3)n3nnnc3N2)c1` (stereo not drawn), -9.6% (inactive).
As for `Cc1nc(SC2C=CS(=O)(=O)C2)n[nH]1` (stereo not drawn), the inhibition was -8.6% (inactive).
As to `CCCCNC1=C(Br)C(=O)CC(C)(C)C1`, the inhibition was -3.7% (inactive).
In the case of `Cn1c(Cn2cnc3ccccc32)nc2ccccc21`, the inhibition is 2.8% (inactive).
Under `CC(C(=O)N1CCOCC1)N1C(=O)c2ccccc2C1=O` (stereo not drawn) stands -0.7% (inactive); under `OCCNc1ncnc2c1c(-c1ccccc1)c(-c1ccccc1)n2Cc1ccco1`, 11.5% (inactive); under `O=c1c(C=NCCCn2ccnc2)c(-c2ccccc2)[nH]n1-c1nc2ccccc2s1`, -4.4% (inactive).
Regarding `CCCOc1cccc(CN2CCCCC2c2cccnc2)c1` (stereo not drawn), the inhibition was 0.8% (inactive).
With `CNC(=O)C1CC(=O)N(Cc2ccccc2)C(=Nc2ccc(OC)cc2)S1` (stereo not drawn), the inhibition is -6.1% (inactive).
In the case of `CCCCOC(=O)CCc1nc2ccccc2[nH]1`, the inhibition is 0.2% (inactive).
Under `CCCCOC(=O)Nc1ccc(S(=O)(=O)Nc2nc(C)cc(C)n2)cc1` stands 6.7% (inactive); under `CCOc1ccc2nc(SCC(=O)Nc3ncccn3)[nH]c2c1`, -1.3% (inactive).
